Assay results as given in PMC7862700, “An all-to-all approach to the identification of sequence-specific readers for epigenetic DNA modifications on cytosine”.

How the values were obtained:
Experiment in all cases: DAPPL (digital affinity profiling via proximity ligation, sequencing); 10 mM Tris-HCl pH 7.5, 50 mM NaCl, 1 mM DTT, 4% glycerol, room temperature, 30 min; GST-TFs on glutathione beads, 16-mer random dsDNA library, 0.1% formaldehyde crosslink after washing; high values mean tight binding
FLI1 = molecular target: T1, FLI1 (Homo sapiens, UniProt Q01543 1-452); conditions: protein: recombinant; tags: N-terminal GST; dsDNA, one strand shown
T1 sequence: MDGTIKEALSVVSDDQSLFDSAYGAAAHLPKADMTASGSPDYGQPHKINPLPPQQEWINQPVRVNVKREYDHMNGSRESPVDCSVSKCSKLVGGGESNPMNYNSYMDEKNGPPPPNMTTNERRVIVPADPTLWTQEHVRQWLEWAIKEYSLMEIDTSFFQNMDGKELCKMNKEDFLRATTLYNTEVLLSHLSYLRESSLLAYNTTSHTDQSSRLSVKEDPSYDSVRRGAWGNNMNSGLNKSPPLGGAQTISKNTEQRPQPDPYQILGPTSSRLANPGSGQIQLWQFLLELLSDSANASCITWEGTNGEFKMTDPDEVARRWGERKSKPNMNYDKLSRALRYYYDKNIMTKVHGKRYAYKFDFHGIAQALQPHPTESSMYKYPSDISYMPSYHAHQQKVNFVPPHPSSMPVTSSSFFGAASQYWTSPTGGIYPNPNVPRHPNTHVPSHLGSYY
Method in brief: (§1)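 After expression in yeast as GST fusions, human transcription factors were bound to glutathione beads, DNA-barcoded and mixed with a tag-only sample. The pools were incubated with 200 nmole of a 16-mer random double-stranded DNA library in Tris/NaCl/DTT/glycerol buffer (30 min, room temperature), washed and crosslinked with 0.1% formaldehyde. Proximity ligation with BsaI/T4 ligase ran for 1 h at 37 °C, before PCR amplification and sequencing on an Illumina NextSeq500. Binding signal is a hexamer's read frequency for a factor divided by its frequency for the tag-only sample.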

ELK4 = molecular target: T2, ELK4 (Homo sapiens, UniProt P28324-2 1-405); conditions: protein: recombinant; tags: N-terminal GST; dsDNA, one strand shown
T2 sequence: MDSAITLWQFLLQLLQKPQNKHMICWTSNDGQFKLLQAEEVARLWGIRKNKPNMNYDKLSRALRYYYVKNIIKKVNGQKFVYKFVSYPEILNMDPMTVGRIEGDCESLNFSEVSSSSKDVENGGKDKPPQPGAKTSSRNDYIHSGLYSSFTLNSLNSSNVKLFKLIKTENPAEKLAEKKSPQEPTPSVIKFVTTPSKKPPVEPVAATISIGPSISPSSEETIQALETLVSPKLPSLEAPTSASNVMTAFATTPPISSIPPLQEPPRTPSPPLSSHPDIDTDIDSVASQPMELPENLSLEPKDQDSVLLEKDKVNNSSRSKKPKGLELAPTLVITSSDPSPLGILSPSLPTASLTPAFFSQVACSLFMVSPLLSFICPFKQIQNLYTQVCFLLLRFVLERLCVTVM
Method in brief: as §1

ETV2 = molecular target: T3, ETV2 (Homo sapiens, UniProt O00321 1-342); conditions: protein: recombinant; tags: N-terminal GST; dsDNA, one strand shown
T3 sequence: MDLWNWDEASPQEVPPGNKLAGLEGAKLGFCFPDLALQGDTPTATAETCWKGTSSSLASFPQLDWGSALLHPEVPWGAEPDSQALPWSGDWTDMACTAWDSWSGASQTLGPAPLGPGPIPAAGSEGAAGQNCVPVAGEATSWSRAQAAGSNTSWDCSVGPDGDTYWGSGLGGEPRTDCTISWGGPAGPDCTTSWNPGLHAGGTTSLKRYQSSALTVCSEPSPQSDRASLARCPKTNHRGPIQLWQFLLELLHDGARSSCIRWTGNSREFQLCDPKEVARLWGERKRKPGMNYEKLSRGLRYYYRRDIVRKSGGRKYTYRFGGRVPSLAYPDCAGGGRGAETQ
Method in brief: as §1

ELF3 = molecular target: T4, ELF3 (Homo sapiens, UniProt P78545 1-371); conditions: protein: recombinant; tags: N-terminal GST; dsDNA, one strand shown
T4 sequence: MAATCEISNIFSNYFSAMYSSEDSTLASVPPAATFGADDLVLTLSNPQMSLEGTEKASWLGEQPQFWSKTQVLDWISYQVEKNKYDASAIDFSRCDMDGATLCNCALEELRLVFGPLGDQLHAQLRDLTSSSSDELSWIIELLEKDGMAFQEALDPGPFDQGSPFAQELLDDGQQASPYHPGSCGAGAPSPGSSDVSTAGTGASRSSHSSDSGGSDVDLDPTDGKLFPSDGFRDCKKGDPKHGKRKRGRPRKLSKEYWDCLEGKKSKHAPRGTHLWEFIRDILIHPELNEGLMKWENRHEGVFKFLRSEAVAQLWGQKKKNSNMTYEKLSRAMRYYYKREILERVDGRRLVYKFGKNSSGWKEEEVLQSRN
Method in brief: as §1

ETV1 = ETV1 (Homo sapiens, UniProt P50549 1-477); conditions: protein: recombinant; tags: N-terminal GST; dsDNA, one strand shown
Chain of ETV1 (P50549 whole entry): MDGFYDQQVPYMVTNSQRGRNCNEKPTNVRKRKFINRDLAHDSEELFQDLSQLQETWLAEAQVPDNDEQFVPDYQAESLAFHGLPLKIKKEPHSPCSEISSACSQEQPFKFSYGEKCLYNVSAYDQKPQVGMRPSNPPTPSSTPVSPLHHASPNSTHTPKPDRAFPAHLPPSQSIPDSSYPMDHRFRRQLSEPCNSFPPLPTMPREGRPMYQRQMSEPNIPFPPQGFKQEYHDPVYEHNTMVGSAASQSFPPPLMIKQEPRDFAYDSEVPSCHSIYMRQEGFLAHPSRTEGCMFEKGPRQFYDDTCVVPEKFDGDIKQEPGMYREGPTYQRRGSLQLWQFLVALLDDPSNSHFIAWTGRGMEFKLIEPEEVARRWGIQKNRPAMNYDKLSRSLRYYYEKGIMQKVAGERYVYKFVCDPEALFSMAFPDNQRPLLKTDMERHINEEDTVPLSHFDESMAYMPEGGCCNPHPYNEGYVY
Method in brief: as §1

ERF = molecular target: T5, ERF (Homo sapiens, UniProt P50548 1-548); conditions: protein: recombinant; tags: N-terminal GST; dsDNA, one strand shown
T5 sequence: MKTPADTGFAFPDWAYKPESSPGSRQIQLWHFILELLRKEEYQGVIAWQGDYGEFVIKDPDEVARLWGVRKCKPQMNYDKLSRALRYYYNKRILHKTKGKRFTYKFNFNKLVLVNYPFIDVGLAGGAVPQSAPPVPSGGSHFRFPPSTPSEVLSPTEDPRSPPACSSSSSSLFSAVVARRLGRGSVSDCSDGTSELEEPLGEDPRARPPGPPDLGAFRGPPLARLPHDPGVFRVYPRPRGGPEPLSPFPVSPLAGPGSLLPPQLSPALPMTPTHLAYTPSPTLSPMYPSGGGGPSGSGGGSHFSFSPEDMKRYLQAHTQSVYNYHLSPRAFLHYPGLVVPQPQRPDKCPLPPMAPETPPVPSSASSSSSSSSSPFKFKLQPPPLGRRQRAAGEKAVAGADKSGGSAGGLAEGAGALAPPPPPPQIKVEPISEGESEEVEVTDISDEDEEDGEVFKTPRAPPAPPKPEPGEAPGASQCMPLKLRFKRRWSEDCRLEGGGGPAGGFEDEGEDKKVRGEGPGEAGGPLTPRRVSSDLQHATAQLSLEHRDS
Method in brief: as §1

ETV3L = molecular target: T6, ETV3L (Homo sapiens, UniProt Q6ZN32 1-361); conditions: protein: recombinant; tags: N-terminal GST; dsDNA, one strand shown
T6 sequence: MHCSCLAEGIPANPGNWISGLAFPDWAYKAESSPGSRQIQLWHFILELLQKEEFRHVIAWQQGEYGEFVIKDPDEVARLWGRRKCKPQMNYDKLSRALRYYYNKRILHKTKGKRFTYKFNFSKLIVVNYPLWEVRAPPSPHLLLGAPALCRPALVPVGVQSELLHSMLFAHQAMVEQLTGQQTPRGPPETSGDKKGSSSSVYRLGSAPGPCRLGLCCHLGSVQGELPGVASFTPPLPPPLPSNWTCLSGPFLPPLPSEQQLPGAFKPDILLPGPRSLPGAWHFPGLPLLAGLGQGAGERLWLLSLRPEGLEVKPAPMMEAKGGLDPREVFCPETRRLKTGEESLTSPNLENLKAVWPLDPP
Method in brief: as §1

SPDEF = molecular target: T7, SPDEF (Homo sapiens, UniProt O95238 1-335); conditions: protein: recombinant; tags: N-terminal GST; dsDNA, one strand shown
T7 sequence: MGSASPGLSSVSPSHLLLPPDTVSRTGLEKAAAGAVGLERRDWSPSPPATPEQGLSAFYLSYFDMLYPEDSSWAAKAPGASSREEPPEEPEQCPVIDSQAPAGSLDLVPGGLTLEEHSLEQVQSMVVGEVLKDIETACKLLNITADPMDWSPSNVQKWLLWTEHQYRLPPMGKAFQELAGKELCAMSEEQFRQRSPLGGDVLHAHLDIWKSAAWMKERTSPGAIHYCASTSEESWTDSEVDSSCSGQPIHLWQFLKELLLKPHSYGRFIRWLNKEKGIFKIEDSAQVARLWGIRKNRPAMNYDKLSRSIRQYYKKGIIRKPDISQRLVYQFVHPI
Method in brief: as §1

EHF = molecular target: T8, EHF (Homo sapiens, UniProt Q9NZC4 1-300); conditions: protein: recombinant; tags: N-terminal GST; dsDNA, one strand shown
T8 sequence: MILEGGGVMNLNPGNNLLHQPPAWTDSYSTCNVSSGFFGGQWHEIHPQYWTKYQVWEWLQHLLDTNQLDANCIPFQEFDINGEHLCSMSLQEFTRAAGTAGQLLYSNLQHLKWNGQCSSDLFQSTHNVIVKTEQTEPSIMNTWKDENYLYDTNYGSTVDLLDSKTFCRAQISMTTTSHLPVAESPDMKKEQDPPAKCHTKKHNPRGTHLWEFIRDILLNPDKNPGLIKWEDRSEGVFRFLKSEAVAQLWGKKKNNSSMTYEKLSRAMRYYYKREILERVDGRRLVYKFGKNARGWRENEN
Method in brief: as §1

SPIB = SPIB (Homo sapiens, UniProt Q01892 1-262); conditions: protein: recombinant; tags: N-terminal GST; dsDNA, one strand shown
Chain of SPIB (Q01892 whole entry): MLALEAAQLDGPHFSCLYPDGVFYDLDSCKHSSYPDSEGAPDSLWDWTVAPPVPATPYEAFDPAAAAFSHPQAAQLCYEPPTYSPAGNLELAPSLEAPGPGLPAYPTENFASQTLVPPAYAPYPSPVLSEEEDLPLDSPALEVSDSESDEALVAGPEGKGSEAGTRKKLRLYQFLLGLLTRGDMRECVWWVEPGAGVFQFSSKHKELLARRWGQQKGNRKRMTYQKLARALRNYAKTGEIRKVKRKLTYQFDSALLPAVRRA
Method in brief: as §1

ETV7 = molecular target: T9, ETV7 (Homo sapiens, UniProt Q9Y603 1-341); conditions: protein: recombinant; tags: N-terminal GST; dsDNA, one strand shown
T9 sequence: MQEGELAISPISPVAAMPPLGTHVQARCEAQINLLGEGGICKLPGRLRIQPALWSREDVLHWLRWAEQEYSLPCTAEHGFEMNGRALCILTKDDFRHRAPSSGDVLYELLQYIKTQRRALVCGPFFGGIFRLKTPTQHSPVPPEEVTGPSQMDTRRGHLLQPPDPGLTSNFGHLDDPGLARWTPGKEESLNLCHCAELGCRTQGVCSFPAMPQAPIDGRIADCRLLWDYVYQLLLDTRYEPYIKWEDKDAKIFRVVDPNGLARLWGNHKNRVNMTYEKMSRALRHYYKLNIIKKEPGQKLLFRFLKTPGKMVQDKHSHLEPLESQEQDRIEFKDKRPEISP
Method in brief: as §1

ETV3 = molecular target: T10, ETV3 (Homo sapiens, UniProt P41162-2 1-143); conditions: protein: recombinant; tags: N-terminal GST; dsDNA, one strand shown
T10 sequence: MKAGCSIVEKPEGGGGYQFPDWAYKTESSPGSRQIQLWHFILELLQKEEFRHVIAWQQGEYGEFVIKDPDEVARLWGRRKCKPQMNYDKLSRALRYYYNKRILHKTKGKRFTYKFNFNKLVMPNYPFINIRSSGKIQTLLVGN
Method in brief: as §1

ETV6 = ETV6 (Homo sapiens, UniProt P41212 1-452); conditions: protein: recombinant; tags: N-terminal GST; dsDNA, one strand shown
Chain of ETV6 (P41212 whole entry): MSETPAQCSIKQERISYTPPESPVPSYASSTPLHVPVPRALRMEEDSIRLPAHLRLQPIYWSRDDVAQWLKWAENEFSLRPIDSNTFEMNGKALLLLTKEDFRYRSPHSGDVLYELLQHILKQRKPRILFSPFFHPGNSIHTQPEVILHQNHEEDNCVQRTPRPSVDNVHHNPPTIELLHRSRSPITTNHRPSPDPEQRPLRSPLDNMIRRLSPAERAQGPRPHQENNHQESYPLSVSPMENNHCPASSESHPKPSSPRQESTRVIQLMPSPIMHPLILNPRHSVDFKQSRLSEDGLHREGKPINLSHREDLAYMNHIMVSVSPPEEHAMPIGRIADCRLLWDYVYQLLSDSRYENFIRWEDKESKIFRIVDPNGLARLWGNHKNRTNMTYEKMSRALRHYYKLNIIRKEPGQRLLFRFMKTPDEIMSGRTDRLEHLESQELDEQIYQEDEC
Method in brief: as §1

HSF1 = HSF1 (Homo sapiens, UniProt Q00613 1-529); conditions: protein: recombinant; tags: N-terminal GST; chain copies: 3; dsDNA, one strand shown
Chain of HSF1 (Q00613 whole entry): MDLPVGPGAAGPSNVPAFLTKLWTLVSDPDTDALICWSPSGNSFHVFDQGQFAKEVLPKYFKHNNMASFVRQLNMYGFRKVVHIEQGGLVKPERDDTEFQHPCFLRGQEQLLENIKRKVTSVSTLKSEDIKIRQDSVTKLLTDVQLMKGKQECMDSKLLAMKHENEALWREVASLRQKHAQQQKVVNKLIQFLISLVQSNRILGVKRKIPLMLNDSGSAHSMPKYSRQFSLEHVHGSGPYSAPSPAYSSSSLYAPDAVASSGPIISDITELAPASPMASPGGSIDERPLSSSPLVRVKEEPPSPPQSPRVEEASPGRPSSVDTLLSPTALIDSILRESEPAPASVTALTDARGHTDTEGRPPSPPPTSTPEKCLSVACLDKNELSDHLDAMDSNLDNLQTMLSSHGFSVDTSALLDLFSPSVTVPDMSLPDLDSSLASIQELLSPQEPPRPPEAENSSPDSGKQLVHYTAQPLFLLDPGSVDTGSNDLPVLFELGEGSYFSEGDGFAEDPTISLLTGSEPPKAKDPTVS
Method in brief: as §1

## TCGTTG
FLI1
  binding signal: 1.01 fold enrichment (6-mer frequency, TF over GST control)
ELK4
  binding signal: 1.1 fold enrichment (6-mer frequency, TF over GST control)
ETV2
  binding signal: 1.19 fold enrichment (6-mer frequency, TF over GST control)
ELF3
  binding signal: 1.07 fold enrichment (6-mer frequency, TF over GST control)
ETV1
  binding signal: 1.02 fold enrichment (6-mer frequency, TF over GST control)
ERF
  binding signal: 1.03 fold enrichment (6-mer frequency, TF over GST control)
ETV3L
  binding signal: 1.1 fold enrichment (6-mer frequency, TF over GST control)
SPDEF
  binding signal: 1.01 fold enrichment (6-mer frequency, TF over GST control)

## TGCGGT
FLI1
  binding signal: 1.09 fold enrichment (6-mer frequency, TF over GST control)
EHF
  binding signal: 1.07 fold enrichment (6-mer frequency, TF over GST control)
SPIB
  binding signal: 1.02 fold enrichment (6-mer frequency, TF over GST control)
ETV2
  binding signal: 1.08 fold enrichment (6-mer frequency, TF over GST control)
ETV7
  binding signal: 1 fold enrichment (6-mer frequency, TF over GST control)
ETV3
  binding signal: 1.01 fold enrichment (6-mer frequency, TF over GST control)
ETV6
  binding signal: 1.03 fold enrichment (6-mer frequency, TF over GST control)

## CGAAGA
HSF1
  binding signal: 1.19 fold enrichment (6-mer frequency, TF over GST control)
